Reference: ChEMBL document CHEMBL3988442, “University of Dundee, Small-Polar-MMV Screening Library” (2021)
For some assays here: Potency and affinity values are given separately.

Columns and labels:
Set-up in all cases: scale not given: direction of the effect not stated beside the values
[1] = molecular target: Protein translocase subunit SecA (Escherichia coli (strain K12)) (UniProt P10408); test: Assay to Identify E. coli SecA ATPase Inhibitors; assay type: functional; details: 30 µM
[2] = molecular target: T1, Ubiquitin-activating enzyme e1, putative (Leishmania donovani (strain BPK282A1)) (UniProt E9BSI1); test: Leishmania donovani Ubiquitin Activating Enzyme (LdE1); assay type: functional; details: 30 µM
T1 sequence (whole entry): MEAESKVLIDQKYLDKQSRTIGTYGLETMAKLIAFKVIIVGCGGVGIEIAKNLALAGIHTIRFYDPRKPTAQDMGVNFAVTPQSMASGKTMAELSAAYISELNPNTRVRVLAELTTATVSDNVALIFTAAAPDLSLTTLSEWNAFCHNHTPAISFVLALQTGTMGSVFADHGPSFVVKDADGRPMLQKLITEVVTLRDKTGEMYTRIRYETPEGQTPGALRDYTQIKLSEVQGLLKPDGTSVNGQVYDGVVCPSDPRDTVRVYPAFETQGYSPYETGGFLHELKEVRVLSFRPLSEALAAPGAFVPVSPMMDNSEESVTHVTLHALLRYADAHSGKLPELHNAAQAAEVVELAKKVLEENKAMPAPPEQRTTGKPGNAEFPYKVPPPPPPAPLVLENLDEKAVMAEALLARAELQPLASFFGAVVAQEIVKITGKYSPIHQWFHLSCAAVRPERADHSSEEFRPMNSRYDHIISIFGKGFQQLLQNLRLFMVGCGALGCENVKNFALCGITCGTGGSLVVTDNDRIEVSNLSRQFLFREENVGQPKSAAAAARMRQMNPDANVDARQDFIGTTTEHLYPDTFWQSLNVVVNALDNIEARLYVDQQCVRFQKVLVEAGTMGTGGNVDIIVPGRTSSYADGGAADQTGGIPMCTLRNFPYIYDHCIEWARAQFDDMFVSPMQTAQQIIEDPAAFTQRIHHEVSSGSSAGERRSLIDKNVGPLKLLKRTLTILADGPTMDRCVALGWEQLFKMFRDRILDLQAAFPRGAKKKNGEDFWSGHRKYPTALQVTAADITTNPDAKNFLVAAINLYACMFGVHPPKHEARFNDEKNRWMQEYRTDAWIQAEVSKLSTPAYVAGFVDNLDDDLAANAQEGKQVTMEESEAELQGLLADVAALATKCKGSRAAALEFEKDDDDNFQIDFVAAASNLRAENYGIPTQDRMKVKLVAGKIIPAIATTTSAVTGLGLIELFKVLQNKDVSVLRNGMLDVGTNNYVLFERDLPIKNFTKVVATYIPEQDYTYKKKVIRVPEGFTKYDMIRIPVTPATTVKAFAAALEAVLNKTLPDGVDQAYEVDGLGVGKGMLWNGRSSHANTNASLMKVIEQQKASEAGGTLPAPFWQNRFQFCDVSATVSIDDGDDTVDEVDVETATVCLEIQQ

[3] = molecular target: AMP-activated protein kinase, AMPK (Homo sapiens) (UniProt P54646+O43741+P54619+Q9UGJ0+Q9Y478+Q13131+Q9UGI9); test: AMP-dependent Kinase enzyme assay. An in vitro enzyme assay that detects ADP turnover that is directly proportional to AMPK activity. This uses naive AMPK that is activated during the assay with MK-8722; assay type: functional; details: 30 µM
[4] = molecular target: Sialic acid-binding Ig-like lectin 9 (Homo sapiens) (UniProt Q9Y336); test: Hs-Siglec9 ALPHAscreen SOP 20170721; details: 10 µM
Sialic acid-binding Ig-like lectin 9 (Homo sapiens), sequence (Q9Y336 whole entry): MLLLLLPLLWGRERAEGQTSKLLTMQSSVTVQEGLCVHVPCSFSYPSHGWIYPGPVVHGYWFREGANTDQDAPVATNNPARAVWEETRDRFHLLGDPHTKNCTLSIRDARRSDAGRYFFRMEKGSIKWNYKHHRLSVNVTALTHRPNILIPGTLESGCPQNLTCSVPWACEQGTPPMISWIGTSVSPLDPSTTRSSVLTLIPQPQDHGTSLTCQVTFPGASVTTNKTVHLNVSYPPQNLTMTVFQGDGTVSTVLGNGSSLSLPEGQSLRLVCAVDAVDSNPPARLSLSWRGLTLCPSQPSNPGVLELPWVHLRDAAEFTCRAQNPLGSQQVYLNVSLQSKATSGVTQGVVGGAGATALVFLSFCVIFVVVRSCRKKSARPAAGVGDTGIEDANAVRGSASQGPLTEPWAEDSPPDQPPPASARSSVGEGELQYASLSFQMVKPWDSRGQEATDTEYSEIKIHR

Trypanosoma cruzi = test: Trypanosoma cruzi phosphomannomutase and mannose-1-phosphate guanylyltransferase assay; assay type: functional; details: 10 µM
[5] = molecular target: T2, Arginase-2, mitochondrial (Homo sapiens) (UniProt P78540); test: in vitro enzyme assay to detect the production of urea directly proportional to the activity of Arginase II; assay type: functional; details: 33.3 µM; also: in the data most compounds retested in dose-response had high values
T2 sequence (whole entry): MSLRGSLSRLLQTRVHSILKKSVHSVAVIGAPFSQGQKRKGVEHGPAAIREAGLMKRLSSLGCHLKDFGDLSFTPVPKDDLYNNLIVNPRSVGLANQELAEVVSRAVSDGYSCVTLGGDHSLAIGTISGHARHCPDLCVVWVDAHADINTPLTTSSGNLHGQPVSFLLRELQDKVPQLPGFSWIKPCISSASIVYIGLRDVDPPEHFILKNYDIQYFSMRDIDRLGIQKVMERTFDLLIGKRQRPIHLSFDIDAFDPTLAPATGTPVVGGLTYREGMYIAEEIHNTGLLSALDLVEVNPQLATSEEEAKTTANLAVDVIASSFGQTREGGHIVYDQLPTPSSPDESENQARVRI

[6] = molecular target: T3, Proteasome subunit beta (Trypanosoma cruzi) (UniProt O96673); test: Trypanosoma cruzi proteasome chymotrypsin-like activity (TcProtChymo) assay.; also: in the data most compounds retested in dose-response had high values; assay type: functional; details: 9.37 µM
T3 sequence (whole entry): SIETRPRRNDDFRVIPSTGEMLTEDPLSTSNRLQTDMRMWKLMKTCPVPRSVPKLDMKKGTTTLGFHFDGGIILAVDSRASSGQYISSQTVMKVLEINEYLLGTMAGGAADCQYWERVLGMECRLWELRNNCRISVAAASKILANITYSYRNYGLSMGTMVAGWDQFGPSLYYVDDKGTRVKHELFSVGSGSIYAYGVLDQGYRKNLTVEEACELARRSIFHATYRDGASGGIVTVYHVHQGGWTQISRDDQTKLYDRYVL

Homo sapiens = organism: Homo sapiens; test: To identify inhibition of the IFN signalling (Jak-Stat) pathway via expression of an eGFP reporter gene under the control of an IFN-stimulated response element (ISRE) containing MxA promoter.; assay type: functional; details: 30 µM
[7] = molecular target: T4, Tyrosyl-tRNA synthetase, putative (Trypanosoma cruzi (strain CL Brener)) (UniProt Q4DSP6); test: Trypanosoma cruzi tyrosyl tRNA synthetase (TcYRS) _High Tyrosine SOP; assay type: functional; details: 30 µM; also: in the data most compounds retested in dose-response had high values
T4 sequence (whole entry): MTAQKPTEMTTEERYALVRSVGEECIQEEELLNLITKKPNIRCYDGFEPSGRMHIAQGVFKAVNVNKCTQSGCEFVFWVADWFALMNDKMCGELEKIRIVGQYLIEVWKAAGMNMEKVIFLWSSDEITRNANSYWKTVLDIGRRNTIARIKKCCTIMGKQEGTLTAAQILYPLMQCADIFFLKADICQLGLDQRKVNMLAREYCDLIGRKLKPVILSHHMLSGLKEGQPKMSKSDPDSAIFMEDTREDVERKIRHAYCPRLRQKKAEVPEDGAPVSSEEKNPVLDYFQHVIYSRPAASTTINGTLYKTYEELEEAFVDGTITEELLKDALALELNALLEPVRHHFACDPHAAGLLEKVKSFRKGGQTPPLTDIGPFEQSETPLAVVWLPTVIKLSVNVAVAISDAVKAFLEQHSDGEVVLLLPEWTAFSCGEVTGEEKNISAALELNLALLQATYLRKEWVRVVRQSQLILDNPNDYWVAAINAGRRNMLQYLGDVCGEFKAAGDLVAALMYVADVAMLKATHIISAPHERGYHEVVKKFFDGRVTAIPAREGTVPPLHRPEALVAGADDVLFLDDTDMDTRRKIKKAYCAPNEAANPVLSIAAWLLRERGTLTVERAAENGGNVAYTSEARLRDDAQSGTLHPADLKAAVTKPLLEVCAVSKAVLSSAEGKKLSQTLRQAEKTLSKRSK

[8] = molecular target: T4, Tyrosyl-tRNA synthetase, putative (Trypanosoma cruzi (strain CL Brener)); test: Trypanosoma cruzi tyrosyl tRNA synthetase (TcYRS) SOP; assay type: functional; details: 30 µM
[9] = molecular target: Chromo domain-containing protein 1 (Saccharomyces cerevisiae (strain ATCC 204508 / S288c) (Baker's yeast)) (UniProt P32657); test: ScCHD-1 Enzyme Inhibition Assay; assay type: functional; details: 30 µM; also: in the data most compounds retested in dose-response had high values
Chromo domain-containing protein 1 (Saccharomyces cerevisiae (strain ATCC 204508 / S288c) (Baker's yeast)), sequence (P32657 whole entry, the tested form may be a part): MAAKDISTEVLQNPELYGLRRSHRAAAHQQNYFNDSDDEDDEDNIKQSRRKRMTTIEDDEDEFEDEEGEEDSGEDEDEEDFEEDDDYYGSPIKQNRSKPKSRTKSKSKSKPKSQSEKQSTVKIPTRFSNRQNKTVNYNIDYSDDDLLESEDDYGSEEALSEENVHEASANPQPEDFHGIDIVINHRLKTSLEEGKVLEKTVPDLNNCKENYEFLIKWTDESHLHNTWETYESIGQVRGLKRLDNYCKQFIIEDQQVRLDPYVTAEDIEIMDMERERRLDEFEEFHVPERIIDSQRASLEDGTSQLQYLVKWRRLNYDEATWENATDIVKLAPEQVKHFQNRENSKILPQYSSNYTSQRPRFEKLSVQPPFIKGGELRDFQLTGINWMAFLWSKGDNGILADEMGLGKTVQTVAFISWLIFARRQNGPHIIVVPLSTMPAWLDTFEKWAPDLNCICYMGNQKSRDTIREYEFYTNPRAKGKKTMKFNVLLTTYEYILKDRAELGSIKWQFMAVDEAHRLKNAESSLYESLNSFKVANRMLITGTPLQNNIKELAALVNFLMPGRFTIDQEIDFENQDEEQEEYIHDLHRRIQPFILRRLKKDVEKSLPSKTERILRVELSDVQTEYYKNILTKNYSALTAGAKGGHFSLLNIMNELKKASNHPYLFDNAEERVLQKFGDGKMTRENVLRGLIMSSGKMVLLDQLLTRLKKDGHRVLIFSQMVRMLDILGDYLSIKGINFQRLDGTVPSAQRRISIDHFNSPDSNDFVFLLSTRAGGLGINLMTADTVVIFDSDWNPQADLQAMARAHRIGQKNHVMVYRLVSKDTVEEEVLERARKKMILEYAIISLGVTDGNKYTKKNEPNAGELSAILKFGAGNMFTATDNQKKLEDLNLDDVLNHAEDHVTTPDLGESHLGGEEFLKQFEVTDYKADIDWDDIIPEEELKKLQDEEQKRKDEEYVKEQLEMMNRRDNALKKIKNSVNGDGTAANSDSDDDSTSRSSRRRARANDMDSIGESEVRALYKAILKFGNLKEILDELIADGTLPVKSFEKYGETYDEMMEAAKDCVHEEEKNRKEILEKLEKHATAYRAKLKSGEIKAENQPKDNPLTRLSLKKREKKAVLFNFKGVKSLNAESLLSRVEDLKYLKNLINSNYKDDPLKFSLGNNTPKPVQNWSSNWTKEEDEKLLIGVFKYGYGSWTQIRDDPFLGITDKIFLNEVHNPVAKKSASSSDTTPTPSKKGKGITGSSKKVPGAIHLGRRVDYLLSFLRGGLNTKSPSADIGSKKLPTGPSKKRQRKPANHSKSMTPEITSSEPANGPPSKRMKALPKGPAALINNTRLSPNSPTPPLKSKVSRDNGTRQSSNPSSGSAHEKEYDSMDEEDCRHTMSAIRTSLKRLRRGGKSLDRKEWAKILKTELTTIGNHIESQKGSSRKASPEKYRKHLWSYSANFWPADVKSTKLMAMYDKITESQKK

Protein translocase subunit SecA (Escherichia coli (strain K12)), sequence (P10408 whole entry): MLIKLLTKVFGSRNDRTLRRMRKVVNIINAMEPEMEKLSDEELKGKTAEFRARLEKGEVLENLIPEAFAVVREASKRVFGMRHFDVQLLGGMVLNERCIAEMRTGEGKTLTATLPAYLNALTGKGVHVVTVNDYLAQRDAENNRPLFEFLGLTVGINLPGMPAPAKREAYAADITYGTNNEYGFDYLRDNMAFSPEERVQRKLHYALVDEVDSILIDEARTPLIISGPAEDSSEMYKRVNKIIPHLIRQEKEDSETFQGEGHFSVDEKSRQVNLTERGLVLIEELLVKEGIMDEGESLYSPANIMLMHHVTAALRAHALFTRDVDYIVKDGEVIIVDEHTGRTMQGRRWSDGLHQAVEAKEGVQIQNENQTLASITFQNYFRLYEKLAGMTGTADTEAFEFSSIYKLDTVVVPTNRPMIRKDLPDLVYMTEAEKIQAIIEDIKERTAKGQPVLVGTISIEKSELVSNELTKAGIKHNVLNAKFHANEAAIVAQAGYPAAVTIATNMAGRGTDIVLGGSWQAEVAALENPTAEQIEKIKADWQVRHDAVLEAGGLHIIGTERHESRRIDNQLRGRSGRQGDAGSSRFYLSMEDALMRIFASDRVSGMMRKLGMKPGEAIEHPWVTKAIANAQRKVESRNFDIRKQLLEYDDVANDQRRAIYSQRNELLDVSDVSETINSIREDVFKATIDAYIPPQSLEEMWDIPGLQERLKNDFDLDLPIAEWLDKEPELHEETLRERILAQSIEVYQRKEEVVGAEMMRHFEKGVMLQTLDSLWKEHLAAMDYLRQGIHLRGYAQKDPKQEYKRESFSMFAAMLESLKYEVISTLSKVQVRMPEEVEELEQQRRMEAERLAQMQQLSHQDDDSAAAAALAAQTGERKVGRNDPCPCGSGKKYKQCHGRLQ

Compound	Percent Effect [1] [%]	Percent Effect [2] [%]	Percent Effect [3] [%]	Percent Effect [4] [%]	Percent Effect (Trypanosoma cruzi) [%]	Percent Effect [5] [%]	Percent Effect [6] [%]	Percent Effect (Homo sapiens) [%]	Percent Effect [7] [%]	Percent Effect [8] [%]	Percent Effect [9] [%]
CN(C)CCNC(=O)c1cnc2c(c1)nc(-c1ccccc1Cl)n2C	-0.258	8.11	-1.84	30.9	3.81	1.74	9.36	17.4	7.53	16.1	-5.45
COc1ccc(C)cc1S(=O)(=O)NCC(c1cccn1C)N(C)C (configuration not stated)	-6.79	8.22	-12.1	2.18	-5.49	1.36	12.2	6.68	5.38	10	104
COCc1nc(C(=O)N2CCCCC2Cn2cccn2)cs1 (configuration not stated)	-1.64	-7.89	-1.7	-2.08	6.82	-3.24	-0.761	-20.6	0.493	3.7	3.28
C1CC(c2noc(C3CC3)n2)CN(Cc2noc(C3CC3)n2)C1 (configuration not stated)	-3.36	0	-13.1	11.5	-3.11	-1.6	1.62	-3.78	0.493	1.24	1.88
Cc1cc(C)n(CC2CCCN2C(=O)CCCc2ccccn2)n1 (configuration not stated)	-6.25	2.63	5.48	0.753	-3.76	2.68	10.9	16.9	1.47	4.88	-3.06
Cc1cc(CN(C)C(=O)C2CCS(=O)(=O)C2)no1 (configuration not stated)	0.281	18.2	-1.29	-9.12	4.21	2.74	14	31.4	5.71	21.2	-8.16
CNc1cc2c(nn1)CCN(C(=O)c1ccc(-n3nccc3C)cc1)C2	-3.9	7.79	-0.653	-3.32	6.56	-1.9	11.4	14.4	6.67	9.41	-16.2
O=C(Cn1cnnn1)N1CCCCC1Cn1cccn1 (configuration not stated)	-4.89	5.06	-3.21	-2.69	-6.52	-3.04	0.901	25.2	-3.45	-11.4	-5.05
CS(=O)(=O)c1ccc(OCCNCc2cccc(F)c2)cc1	-6.14	0	1.51	6.7	3.57	-0.798	4.02	3.81	8.33	13.6	3.19
CC(=O)N(Cc1noc(C2CC2)n1)C1CCN(Cc2nccn2C)C1 (configuration not stated)	-1.42	16.2	-8.4	-4.39	-6.22	-4.25	11.1	11.5	3.96	18.3	-5.65
CS(=O)(=O)N1CC[C@]2(C[C@@H](OCC3CCC3)CO2)C1	-3.98	16.2	-8.34	20.7	2.64	1.24	11.6	-1.67	5.38	18.5	-5.25
COCCOc1ccc(NC(=O)N2CCCC2c2cc(C)no2)cn1 (configuration not stated)	-4.97	0	0.449	5.01	-0.686	-1.05	5.74	9.34	5.71	2.35	-14.1
Cc1nnc(N2C[C@H](C(=O)NCC3CC3)[C@@H]3CCO[C@@H]3C2)s1	0.351	0	3.72	2.6	-6.02	-3.23	0.696	7.74	0	1.28	-1.37
O=C(NCc1ccco1)[C@H]1C[C@H]2OCC[C@H]2N(S(=O)(=O)C2CC2)C1	-3.9	8	-0.23	14.7	-2.7	-26.7	8.38	-14	-1.04	15	-8.9
Cc1cnn(CC2CN(Cc3nc4ccccc4nc3C)CCO2)c1 (configuration not stated)	-4.61	2.6	-4.31	-1.3	6.56	-4	7.52	-8.59	9.52	14.1	-22.4
CC(Cn1ccnc1)NC(=O)NCCNC(=O)C(C)C (configuration not stated)	2.77	23.7	-2.17	-3.21	0.94	-4.6	15.4	31.2	3.43	19.5	-9.78
CNC(=O)CCc1cc(C)nc(C2CCCN2)c1 (configuration not stated)	-6.62	14.9	6.02	1.63	2.17	-3.02	6.08	-9.75	2.15	11.7	-23.7
CCOCCCNC(=O)c1cn(CC)nc1C	-3.21	20	-2.97	-1.34	0.982	1.58	15.3	16.9	6.35	17.9	-9.37
Cc1csc(N2CCN(C(=O)CCn3cncn3)CC2)n1	-2.99	17.7	-7.64	11.1	0.472	4.18	6.31	-0.236	8.37	21.5	-6.07
c1cnnc(N2CCCC(NCc3ccc(-n4cccn4)cc3)C2)c1 (configuration not stated)	-0.865	-5.2	14.6	4.94	-0.686	1.9	1.7	20.3	0.952	7.06	-7.51
Cc1csc(N2CCN(C(=O)CCNc3ncccn3)CC2)n1	-4.07	16.2	-2.35	-1.96	1.42	-6.41	5.04	14.1	-61.6	16.1	-9.84
Cc1cncc(C(=O)N2CCCCC2c2nc(C)cs2)c1 (configuration not stated)	-4.34	-36.4	-2.13	4.39	8.99	3.92	9.29	16.2	9.71	21.9	-10.7
